Test results: PubChem BioAssay AID1053117 (Broad Institute, 2014)
Potency and affinity values are given separately. The source made the active and inactive calls.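 The calls were made as follows: active = compounds lowering cell ATP signal with a fitted half-effect dose at most twice the top valid dose; inconclusive = flat curve with 30 to 70% signal loss, or bad fit; inactive = wrong direction, flat within 30%, or weaker than limit.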

Assay: HEK293 cell cytotoxicity, dose response, cytotoxicity control, cherry-picks, set 5 (AID 1053117);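 also: more negative means greater loss of ATP signal and more cytotoxicity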

**Q.** For `C=C1C(=O)O[C@@H]2C[C@@H](C)[C@@H]3C=CC(=O)[C@@]3(C)[C@@H](O)[C@H]12`, which outcome is on record?
**A.** inactive
